# Bioassay records (PubChem BioAssay)
# Sm TGR inh: inhibitors of Schistosoma mansoni thioredoxin glutathione reductase; AID 485364; purified TGR, DTNB reduction, TNB absorbance 405 nm; 360,000 compounds, 3% hits; Potency, µM (top dose mostly 114 µM), inactives show at the highest dose activity change, negative = inhibition, most hits filed as inhibitors; further: potency means the concentration at half of the fitted maximal effect; nearly all actives have a fitted effect of over 60% in size
#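 TGR 20 nM + NADPH 100 uM (dispensed conc.), cpd preinc 15 min RT; start with NADPH (500 uM addition) then DTNB (15 mM addition). Kinetic TNB absorbance, 405 nm filter. Four-parameter Hill fit across titration.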
# VACV mCherry inh: inhibitors of vaccinia virus infection (mCherry reporter signal). Vaccinia virus mCherry reporter infection, fluorescence. Potency, µM (top dose mostly 36.5 µM), for inactives: at the top dose activity change, negative = inhibition, most hits filed as inhibitors. 310,000 compounds, 0.63% hits; calls by dose curve; tested in A549 cells; further: potency means the concentration at half of the fitted maximal effect; nearly all actives have a fitted effect of over 35% in size
# HCV inh: blocks hepatitis C virus; Huh7.5.1 HCVcc-Cre infection, luciferase reporter, 44 h; Potency, µM (titrated, usually from 41.8 µM), for the others: top-dose activity change, negative = inhibition, usual class: inhibitors; 340,000 compounds, 3.4% hits; AID 651820; further: potency means the concentration at half of the fitted maximal effect
#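 1,000 cells/well; 4 h culture; + compound; + HCVcc-Cre (~0.5 moi); 44 h; luciferase substrate, RT 15 min; read 15 sec.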
# FMDV inh: foot and mouth disease virus antiviral activity; FMDV antiviral cell-based qHTS; Potency, µM (titrated, usually from 57.9 µM), inactives show at the top dose activity change, negative = inhibition, actives largely listed as inhibitors; 410,000 compounds, 1.2% hits; calls by dose curve; tested in HEK293T cells; further: read-out not given here; potency means the concentration at half of the fitted maximal effect; nearly all actives have a fitted effect of over 45% in size
# VACV Venus inh: vaccinia inhibition (Venus reporter); Vaccinia virus Venus reporter expression, fluorescence; Potency, µM (top dose mostly 36.5 µM), for the others: top-dose activity change, negative = inhibition, actives largely listed as inhibitors; 330,000 compounds, 0.46% hits; calls by dose curve; tested in A549 cells; further: potency means the concentration at half of the fitted maximal effect; nearly all actives have a fitted effect of over 30% in size
# HCMV inh: blocks human cytomegalovirus replication | HFF cells, HCMV-luciferase reporter, 72 h; stronger effect = lower value | activity change, negative = inhibition, % at 57.5 µM | 410,000 compounds, 4.5% hits | AID 1259415; in the data active means activity change below about -60%; inconclusive means no clear call, values can overlap the other calls; inactive means above about -39%
#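 Cell-based, HFFs, 1000 cells/well, 16 h 37C; cpds in DMSO + HCMV-luc, MOI 1 PFU/cell; 72 h 37C; OneGlo luminescence after 5 min RT; norm. to buffer vs Salinomycin 10uM.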
# The depositor's hits bear a star; i = inactive; ? = inconclusive; . = not tested or not shown; ! = not active in a repeat; [ ] = another dose, or the depositor's remark. A selection: hits, their analogues and other compounds. The true share with any hit is near 9.3%. Unless noted, the call rests on the fitted dose curve; in most records, active means well fitted curve in the direction sought with a large enough effect; inconclusive means small, poorly fitted or top-dose-only effect, or another doubt; inactive means no such curve, though single readings can be large; an effect the other way counts as inactive or inconclusive. On the % scale 0 is the no-effect control and ±100 the full control effect.
SMILES,Sm TGR inh,VACV mCherry inh,HCV inh,FMDV inh,VACV Venus inh,HCMV inh
Oc1ccc(Br)cc1-c1cc(-c2ccco2)[nH]n1,-27%,.,?,5%,?,-2
N#Cc1cccc(NC(=O)COC(=O)Cn2nc(-c3ccccc3)oc2=O)c1,4%,.,17%,-11%,.,-65*
CC(=O)Nc1ccc(NC(=S)NC(=O)/C=C/c2ccc(Cl)cc2)cc1,0%,i,6%,0%,-2%,-13
COC(=O)c1c(C)[nH]c(/C=N/Nc2ccccc2)c1C,?,-6%,-15%,61%,-17%,20
O=C(O)CCCN1C(=O)/C(=C\c2ccccc2OCc2ccccc2)SC1=S,3%,i,11%,10%,-1%,?
Cc1nc2ccccc2c2c(N)c3ccccc3n12,7%,4%,-29%,-21%,-3%,-63*
CCc1nc(SCc2ccc(C(=O)OC)o2)n[nH]1,12%,i,5%,4%,5%,-1
COc1ccc2nc3cc([N+](=O)[O-])ccc3c(NNc3ccc([N+](=O)[O-])cc3)c2c1,.,-21%,-18%,-24%,-4%,-25
O=C(c1ccco1)N1CCN(S(=O)(=O)c2ccc(Cl)cc2)CC1,-20%,i,4%,-30%,-15%,-8
Cn1cccc1C(=O)NC1CCCCC1,2%,-15%,?,11%,5%,22
O=C(Nc1ccc(N2CCOCC2)cc1)c1cccc(S(=O)(=O)N2CCCCC2)c1,3%,-21%,10µM*!,?,-15%,-21
CCNS(=O)(=O)c1ccc(CCC(=O)Nc2ccccc2)cc1,3%,3%,4%,-13%,-2%,-11
COc1ccc(C(=O)CN2C(=O)c3ccccc3S2(=O)=O)cc1,3%,-2%,2%,5.6µM*,-14%,-92*
CCOC(=O)c1c(NC(=O)C2CCCN(S(=O)(=O)c3ccccc3)C2)sc2c1CCCC2 (configuration not stated),-14%,-15%,5.6µM*,-25%,-14%,?
O=C(NCc1ccco1)/C(=C/c1cccc(C(F)(F)F)c1)c1nc2ccccc2[nH]1,0%,-23%,16µM*,0%,-11%,-100*
CCCCCC(=O)Nc1ccc(C2C(=O)c3ccccc3C2=O)cc1,-5%,.,2.5µM*,54%,.,133
O=C(c1ccccc1)N1CCN(C(=O)N2CCOCC2)CC1,-2%,.,13%,-7%,.,57
CC(C)Oc1ccc(/C=N/NC(N)=S)cc1,0%,1.1µM*,-3%,22%,1.6µM*,36
CC(C)C(C(=O)NC1CCCC1)N1CCN(c2ncccc2C#N)CC1 (configuration not stated),.,0%,.,-8%,2%,-4
COc1cccc(-c2cc(C(F)(F)F)nc(-n3cc(C)cn3)n2)c1,11%,.,10µM*,-23%,.,-37
COc1cc(C2c3cc4c(cc3CC3COC(=O)N32)OCO4)cc(OC)c1OC (configuration not stated),.,?,-10%,-8%,?,-88*
Cc1ccc(NC(=O)c2cc(NC(=O)CCC(=O)O)ccc2N2CCCCC2)cc1,?,i,26%,.,-16%,52
Cc1ccc(CCNC(=O)c2cc3c(-c4ccccc4F)nn(C)c3s2)cc1,-1%,-6%,.,-20%,-5%,-14
CCOC(=O)c1cccc(NC(=O)Nc2c(C)n(C)n(-c3ccccc3)c2=O)c1,0%,-13%,.,-9%,-5%,-9
CC(=O)Nc1nc2cc3c(cc2s1)OCO3,-1%,-20%,8%,47%,3%,-5
SMILES,Sm TGR inh,VACV mCherry inh,HCV inh,FMDV inh,VACV Venus inh,HCMV inh
FC(F)(F)c1cccc(NC(=S)NCc2ccc(Cl)cc2)c1,-1%,-8%,?,-27%,?,-90*
CCOC(=O)c1cc(-c2ccccc2)n[nH]1,12%,i,13%,70%,-15%,1
COc1ccc(C(=O)CSc2nncn2C)cc1,-5%,.,15%,20%,-22%,45
CCCOc1ccc(CNC(=S)Nc2ccccc2)cc1Cl,1%,i,16µM*,-5%,-21%,-3
O=C(CCC1CCCC1)NCCS(=O)(=O)N1CCN(c2ccccc2F)CC1,1%,-19%,-2%,27%,-5%,-24
O=C(Nc1ccc(Cl)cc1)c1ccc(-n2cccn2)c([N+](=O)[O-])c1,0%,.,?,-21%,.,5
O=C(O)CCc1nc2ccccc2n(CCc2ccccc2)c1=O,40µM*,.,12%,-13%,-21%,?
COc1cc(NC(=O)c2cc(OC)c(OC)c(OC)c2)c2ncccc2c1,.,-18%,10µM*,-9%,-13%,4
CCc1nc(SCC(=O)c2ccc3c(c2)OCCO3)c2ccccc2n1,-2%,.,8.9µM*,?,.,?
COc1ccc(C2NC(=O)c3ccccc3N2)c(OC)c1OC (configuration not stated),.,-4%,.,-9%,?,34
O=[N+]([O-])c1ccccc1/C=N/Nc1nccnc1Cl,3%,.,6%,0%,.,79
O=C(Cn1ncc2c([nH]c3ccccc32)c1=O)N1CCCCC1,-8%,.,12%,-6%,.,-7
O=C(Nc1ccc2nc3n(c(=O)c2c1)CCCCC3)c1c(F)ccc([N+](=O)[O-])c1F,?,?,14µM*,10µM*,?,-100*
CCC(C)N1CC23C=CC(O2)C(C(=O)OCc2ccccc2)C3C1=O (configuration not stated),-25%,-6%,-2%,23%,0%,5
Cc1cccc(-n2ncc3c(N(C)C4CCCCC4)ncnc32)c1,3%,i,6%,18µM*,-21%,-78*
COc1ccnc(N2CCN(c3ccc(Cl)cc3)CC2)c1C#N,12%,-15%,32µM*,?,-9%,-68*
CN1CCN(C(c2cccnc2)c2ccc3cccnc3c2O)CC1 (configuration not stated),0.25µM*,-2%,?,-17%,-5%,.
COC(=O)c1ccc2c(c1)C(NC(C)=O)CCc1cc(OC)c(OC)c(OC)c1-2 (configuration not stated),.,i,-3%,-14%,?,-81*
Cc1ccc(N=Nc2ccc(O)c3ncccc23)cc1,1%,13µM*,?,-19%,?,-96*
C[C@H]1CN([C@@H](C)CO)C(=O)Cc2cc(NC(=O)CCC(F)(F)F)ccc2O[C@H]1CN(C)Cc1ccc(C(F)(F)F)cc1,.,-18%,7%,-30%,?,39
